In PubChem BioAssay (NCATS):
Inconclusive results are not listed. Unless noted, the call rests on the fitted dose curve; in most records, active means well fitted curve in either direction with a large enough effect (not every such curve was filed as active); inconclusive means small, poorly fitted or top-dose-only effect, or another doubt; inactive means flat fitted curve, though single readings scatter.

Assays:
[1] = AP1 Signaling Pathway (AID 357); conditions: ME-180 AP-1-bla reporter, EGF-induced, beta-lactamase ratio, 5 h; at 17.2 µM (top of the series) unless noted;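 further: ME-180 reporter cells stimulated with EGF at its EC50 level; on the % scale 0 is the no-effect control and ±100 the full control effect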
In short: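 Read-out was the 460nm/530nm emission ratio (excitation 405nm) after CCF4 loading for 2.5 hours at room temperature. Cells carried an AP-1-driven beta-lactamase reporter, were stimulated with EC50 EGF plus compound for 5 hours, and AC50 values came from titrations.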

[2] = NFAT Signaling Pathway (AID 444); conditions: Jurkat NFAT-bla M1, carbachol, beta-lactamase ratio, 5 h; at 17.2 µM (top of the series) unless noted;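 further: carbachol stimulus at about its EC50 of 1 µM final; on the % scale 0 is the no-effect control and ±100 the full control effect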
In short: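 Jurkat cells with NFAT-driven β-lactamase reporter and co-expressed M1 receptor, stimulated with carbachol (final 1 uM, ~EC50), compound titration, 5 h at 37 °C. CCF4 loaded 1 h at RT; 460/530 nm ratio gave %activity and AC50.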

[3] = Stat Signaling Pathway (AID 446); conditions: ME-180 (cervical carcinoma) SIE beta-lactamase reporter, IL-6 stimulated, 5 h; at 17.2 µM (top of the series) unless noted;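 further: ME-180 cervical cancer cells given 40 pM IL-6 alongside compound; SIE-controlled beta-lactamase reporter measured as 460/530 nm FRET emission ratio; on the % scale 0 is the no-effect control and ±100 the full control effect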
In short: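 Compound effects on IL-6-induced STAT reporter activity were measured in ME-180 cells. After overnight culture, cells were co-treated with 40 pM IL-6 for 5 hrs before beta-lactamase substrate loading at room temperature.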

[4] = target: Glucocorticoid receptor (Homo sapiens) (UniProt P04150); test: GR-GFP Redistribution (AID 450;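 active means compounds whose dose series gives a full or clear partial fitted curve of increased nuclear translocation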; further: potency means the concentration at half of the fitted maximal effect)
Sequence of Glucocorticoid receptor (Homo sapiens) (P04150 whole entry, looked up): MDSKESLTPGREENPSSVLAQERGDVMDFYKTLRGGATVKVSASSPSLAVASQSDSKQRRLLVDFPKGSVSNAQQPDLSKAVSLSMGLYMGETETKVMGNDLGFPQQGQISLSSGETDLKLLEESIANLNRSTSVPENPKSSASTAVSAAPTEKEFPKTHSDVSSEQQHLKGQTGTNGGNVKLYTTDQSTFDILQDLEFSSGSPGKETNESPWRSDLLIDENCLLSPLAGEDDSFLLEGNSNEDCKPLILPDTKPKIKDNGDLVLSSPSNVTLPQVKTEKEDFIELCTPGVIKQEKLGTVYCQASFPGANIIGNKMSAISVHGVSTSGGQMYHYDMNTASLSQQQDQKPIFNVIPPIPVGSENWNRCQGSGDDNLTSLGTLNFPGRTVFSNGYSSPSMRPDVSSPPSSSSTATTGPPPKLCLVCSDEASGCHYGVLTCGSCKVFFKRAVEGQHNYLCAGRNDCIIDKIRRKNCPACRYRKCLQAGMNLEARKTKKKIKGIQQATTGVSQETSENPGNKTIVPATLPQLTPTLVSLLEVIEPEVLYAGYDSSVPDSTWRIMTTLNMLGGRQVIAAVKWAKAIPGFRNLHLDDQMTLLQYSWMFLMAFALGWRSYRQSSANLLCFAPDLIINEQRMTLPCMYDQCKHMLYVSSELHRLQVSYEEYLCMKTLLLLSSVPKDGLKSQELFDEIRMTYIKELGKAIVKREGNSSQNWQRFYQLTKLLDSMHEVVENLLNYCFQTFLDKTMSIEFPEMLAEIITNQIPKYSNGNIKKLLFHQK

CCN(CC)c1nc(N2CCOCC2)c(C#N)c2c1CN(C)CC2
inactive: activity change, negative = inhibition [1] -1.52% | activity change, negative = inhibition [2] 12.3% | activity, negative = inhibition [3] 9.24% | Potency [4] > 20.6 µM

CCCCNC(=O)N1CCOCCOCCN(C(=O)NCCCC)CCOCC1
inactive: activity change, negative = inhibition [1] -5.59% | activity change, negative = inhibition [2] 4.17% | activity, negative = inhibition [3] 5.68% | Potency [4] > 20.6 µM

CC(NC(=O)c1ccc(=O)oc1)c1ccccc1 (stereo not given)
inactive: activity change, negative = inhibition [1] 8.92% | activity change, negative = inhibition [2] 0.391% | activity, negative = inhibition [3] 6.96% | Potency [4] > 20.6 µM

COc1ccc(-n2ncc3c(NCCCn4ccnc4)ncnc32)cc1
inactive: activity change, negative = inhibition [1] -7.88% | activity change, negative = inhibition [2] -15.7% | activity, negative = inhibition [3] -5.95% | Potency [4] > 20.6 µM

CCOC(=O)c1c(-c2cccs2)csc1NC(=O)CCCC(=O)O
inactive: activity change, negative = inhibition [1] -7.6% | activity change, negative = inhibition [2] -2.47% | activity, negative = inhibition [3] -0.962% | Potency [4] > 20.6 µM

CCN(CC)c1ncc(C)c(=O)[nH]1
inactive: activity change, negative = inhibition [1] 16.3% | activity change, negative = inhibition [2] 2.65% | activity, negative = inhibition [3] 7.65% | Potency [4] > 20.6 µM

Cc1cc(=O)oc(C)c1C(=O)NCCc1ccccc1
inactive: activity change, negative = inhibition [1] 8.18% | activity change, negative = inhibition [2] -8.25% | activity, negative = inhibition [3] 14.6% | Potency [4] > 20.6 µM

O=C1C(=O)N(CCN2CCOCC2)C(c2ccccn2)/C1=C(/O)c1ccccc1 (stereo not given)
inactive: activity change, negative = inhibition [1] -4.12% | activity change, negative = inhibition [2] 3.29% | activity, negative = inhibition [3] -1.75% | Potency [4] > 20.6 µM

CSc1nc(Oc2ccc(=O)[nH]n2)nc(N(C)C)n1
inactive: activity change, negative = inhibition [1] 0.488% | activity change, negative = inhibition [2] -5.44% | activity, negative = inhibition [3] 3.84% | Potency [4] > 20.6 µM

CCC1=C(C(=O)OC)C(c2cc(OC)ccc2OC)C(C#N)=C(N)O1 (stereo not given)
inactive: activity change, negative = inhibition [1] -1.51% | activity change, negative = inhibition [2] -14.5% | activity, negative = inhibition [3] 4.21% | Potency [4] > 20.6 µM

CCN(CC)S(=O)(=O)c1ccc2c(c1)c(C(=O)O)cn2C
inactive: activity change, negative = inhibition [1] -6.47% | activity change, negative = inhibition [2] -1.02% | activity, negative = inhibition [3] 1.11% | Potency [4] > 20.6 µM

c1cc2c(cc1C1=Nn3c(nnc3C3CCCCC3)SC1)OCO2
inactive: activity change, negative = inhibition [1] -22.3% | activity change, negative = inhibition [2] 14.4% | activity, negative = inhibition [3] -7.03% | Potency [4] > 20.6 µM

CCOC(=O)CSC1=C(C#N)C(c2ccc3c(c2)OCO3)CC(=O)N1 (stereo not given)
inactive: activity change, negative = inhibition [1] -5.02% | activity change, negative = inhibition [2] 4.11% | activity, negative = inhibition [3] 3.81% | Potency [4] > 20.6 µM

Nc1nnc(CC2=CCCCC2)s1
inactive: activity change, negative = inhibition [1] 1.59% | activity change, negative = inhibition [2] -3.51% | activity, negative = inhibition [3] 3.57% | Potency [4] > 20.6 µM

COC(=O)CSc1nc2c(c(=O)n(C)c(=O)n2C)n1CCC(C)C
inactive: activity change, negative = inhibition [1] 10.4% | activity change, negative = inhibition [2] -5.51% | activity, negative = inhibition [3] 6.93% | Potency [4] > 20.6 µM

Cc1cc(O)ccc1-c1cnc2ccccc2n1
inactive: activity change, negative = inhibition [1] 5.77% | activity change, negative = inhibition [2] -5.17% | activity, negative = inhibition [3] 21.5% | Potency [4] > 20.6 µM

COc1cc(C2C(C(=O)c3cccs3)=C(O)C(=O)N2c2cc(C)on2)ccc1O (stereo not given)
inactive: activity change, negative = inhibition [1] -2.96% | activity change, negative = inhibition [2] 0.425% | activity, negative = inhibition [3] -6.54% | Potency [4] > 20.6 µM

CCC(=O)OC1=C2C(=Nc3c(c(=O)n(C)c(=O)n3C)C2c2ccccc2)c2ccccc21 (stereo not given)
inactive: activity change, negative = inhibition [1] 8.9% | activity change, negative = inhibition [2] -4% | activity, negative = inhibition [3] 14.9% | Potency [4] > 20.6 µM

Cc1cccn2c(=O)c3cc(C#N)c(=N)n(Cc4ccncc4)c3nc12
inactive: activity change, negative = inhibition [1] 6.9% | activity change, negative = inhibition [2] -26.5% | activity, negative = inhibition [3] -5.05% | Potency [4] > 20.6 µM

Cc1cccc(-n2ncc3c(NCCN4CCOCC4)ncnc32)c1
inactive: activity change, negative = inhibition [1] 1.48% | activity change, negative = inhibition [2] 8.91% | activity, negative = inhibition [3] 4.97% | Potency [4] > 20.6 µM

COc1cc(=O)n2c(-c3ccccc3)csc2n1
inactive: activity change, negative = inhibition [1] 6.57% | activity change, negative = inhibition [2] 0.0134% | activity, negative = inhibition [3] 8.66% | Potency [4] > 20.6 µM

CCC(=O)NC1(C(F)(F)F)C(=O)Nc2c1c(=O)[nH]c(=O)n2Cc1ccco1 (stereo not given)
inactive: activity change, negative = inhibition [1] 6.62% | activity change, negative = inhibition [2] 18.9% | activity, negative = inhibition [3] -0.859% | Potency [4] > 20.6 µM

CC/C(C)=C1\SC(N2CCN(C(C)=O)CC2)=NC1=O
inactive: activity change, negative = inhibition [1] 2% | activity change, negative = inhibition [2] 5.99% | activity, negative = inhibition [3] 8.03% | Potency [4] > 20.6 µM

CC1CN(C2CCN(S(=O)(=O)Cc3ccccc3)CC2)CC(C)O1 (stereo not given)
inactive: activity change, negative = inhibition [1] 3.47% | activity change, negative = inhibition [2] -2.24% | activity, negative = inhibition [3] 5.06% | Potency [4] > 20.6 µM

COC(=O)c1ccc(C2/C(=C(\O)c3cccc(OC)c3)C(=O)C(=O)N2CCCN(C)C)cc1 (stereo not given)
inactive: activity change, negative = inhibition [1] 2.5% | activity change, negative = inhibition [2] 3.34% | activity, negative = inhibition [3] 5.36% | Potency [4] > 20.6 µM
